According to PubChem BioAssay (NCATS):
Unmarked numbers belong to inactive results. The call rests on the fitted dose curve; in most records, active means well fitted activation curve with a large enough effect; inconclusive means small, poorly fitted or top-dose-only effect; inactive means no such curve, though single readings can be large or run the other way. Residues, ends and D or L forms follow the SMILES beside them. *: point of attachment. Cbz = O=C(OCc1ccccc1)*

Each compound was assayed against Parathyroid hormone/parathyroid hormone-related peptide receptor (Homo sapiens) (UniProt Q03431) (assay: qHTS for PTHR1 Agonists: Optimization Screen against the NCGC LOPAC library (AID 1347079; further: 0% is about no effect)). Details: HEK293 GP2 PTHR1 GloSensor cAMP luminescence, 1 h; series mostly up to 57.1 µM; activation: at the top concentration.
Sequence of Parathyroid hormone/parathyroid hormone-related peptide receptor (Homo sapiens) (Q03431 whole entry, looked up): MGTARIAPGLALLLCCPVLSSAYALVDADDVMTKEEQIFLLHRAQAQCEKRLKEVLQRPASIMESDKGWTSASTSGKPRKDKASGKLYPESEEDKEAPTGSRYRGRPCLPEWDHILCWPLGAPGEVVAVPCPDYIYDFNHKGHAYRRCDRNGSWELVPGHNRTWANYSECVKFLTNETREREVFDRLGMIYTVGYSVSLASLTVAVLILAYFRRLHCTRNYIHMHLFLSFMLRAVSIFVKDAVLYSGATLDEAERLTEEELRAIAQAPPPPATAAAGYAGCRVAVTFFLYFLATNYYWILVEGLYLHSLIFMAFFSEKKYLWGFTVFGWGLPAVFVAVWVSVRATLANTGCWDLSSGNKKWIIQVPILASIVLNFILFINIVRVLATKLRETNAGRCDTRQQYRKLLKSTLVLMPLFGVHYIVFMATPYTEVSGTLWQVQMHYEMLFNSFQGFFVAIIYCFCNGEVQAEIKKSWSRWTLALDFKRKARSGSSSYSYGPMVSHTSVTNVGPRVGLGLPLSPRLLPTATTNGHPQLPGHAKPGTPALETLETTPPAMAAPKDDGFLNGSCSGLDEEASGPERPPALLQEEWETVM
Text: The goal of the proposed studies is to discover new compounds that act as potent agonists on the parathyroid hormone receptor type-1 (PTHR1). The PTHR1 plays critical roles in maintaining blood calcium and phosphate levels, as well as in controlling bone remodeling. PTHR1 agonists could thus be useful for treating diseases such as hypoparathyroidism and osteoporosis. In the former disease, an agonist drug would help maintain normal blood calcium and phosphate levels under conditions of parathyroid hormone deficiency. In the latter disease, an agonist drug would stimulate new bone formation and thus reduce the risk of fracture, under conditions of bone fragility, as occurs in aging. We performed an optimization assay of the quantitative high-throughput screening (qHTS) for the parathyroid hormone receptor type-1 (PTHR1) against the NCGC LOPAC library collection of […] compounds using a unique HEK-293-derived cell line (GP2) that expresses the PTHR1 and a GloSensor cAMP reporter construct. Increase in signal (activation / agonist) is the desired outcome for compounds of interest. NIH Chemical Genomics Center [NCGC] NIH Molecular Libraries Probe Production Centers Network [MLPCN] MLPCN Grant: P01 DK011794 Assay Submitter (PI): Thomas Gardella PhD, Massachusetts General Hospital
Reagents / Controls: M-PTH (1-15) peptide hormone fragments was provided by the assay provider and was used as a control. Column 1 was treated with M-PTH titration (1:2 dilution) beginning with a final concentration of 10uM. Column 2 was treated with M-PTH final concentration of 10uM. Columns 3 and 4 were treated with DMSO only to assess background and noise signal. Assay Steps: Four microLiter of cells suspension was dispensed in a 1536-well assay plate at a final density of 3000 cells/well. The plates were incubated overnight, after which 4uL of 0.5mM of BloTium Luciferin plus 0.5mM IBMX was added. Next, the plate was incubated at 37C for 1hr before 23nL of compound (at various final concentrations from 40uM to 0.32uM) and control were added using a 1536-well array Kalypsys pin-tool. The treated plates were again incubated at 37C for another hour. Luminescence signal was obtained using the PerkinElmer ViewLux plate reader after 15min or room temperature incubation.

SMILES | activation
NS(=O)(=O)c1cccc2c1c([N+](=O)[O-])cc1nc(O)c(O)nc12 | 5.15%
COc1cc(C(O)CO)ccc1O (stereo not given) | 30%
Clc1nccc2c1ccc1ccccc12 | -6.28%
Nc1ncnc2c1nc(Sc1ccc(Cl)cc1)n2[C@H]1OC2COP(=O)(O)O[C@@H]2C1O (stereo not given in full) | 11.6%
O=c1[nH]ccc2c(O)cccc12 | -11.1%
N#Cc1cc([N+](=O)[O-])c2sc(C(N)=O)[n+]([O-])c2c1 | 17.8%
CCCC[C@@]1(C2CCCC2)Cc2cc(OCC(=O)O)c(Cl)c(Cl)c2C1=O | -48.8%
CNC(=O)c1cc2c(cn1)[nH]c1ccccc12 | -30.1%
CCCc1c(OCCCOc2ccc(OCC(=O)O)cc2)ccc(C(C)=O)c1O | -11.9%
Cc1cc(Cn2cnc3c2C[C@@H](C(=O)O)N(C(=O)C(c2ccccc2)c2ccccc2)C3)ccc1N | -3.14%
C[C@H](NC(=O)/C(C#N)=C/c1ccc(O)c(O)c1)c1ccccc1 | 47.8%
Nc1ncnc2c1ncn2C1CCCC1 | -23.7%
CCC1(O)CC2CN(CCc3c([nH]c4ccccc34)[C@@](C(=O)OC)(c3cc4c(cc3OC)N(C)C3[C@]45CCN4CC=C[C@@](CC)([C@@H](OC(C)=O)[C@]3(O)C(=O)OC)[C@H]45)C2)C1 (stereo not given in full) | 17.6%
O=c1[nH]c2ccccc2c2ccccc12 | -24.2%
Cc1cccc(C2CN(C)CCc3c2cc(O)c(O)c3Cl)c1 (stereo not given) | -3.75%
CC(C)[C@H](NC(=O)OCc1ccccc1)C(=O)N[C@H](C=O)Cc1ccccc1 (Cbz-Val-Phe-aldehyde) | 3.75%
CCN(CC)CCCCCCCCOC(=O)c1cc(OC)c(OC)c(OC)c1 | -13%
CC(=O)SC1CC2=CC(=O)CC[C@]2(C)C2CC[C@@]3(C)C(CC[C@@]34CCC(=O)O4)C12 (stereo not given in full) | -23.1%
C[N+](C)(C)CC=O | -19.4%
CN1Cc2sccc2C(c2ccc(O)c(O)c2)C1 (stereo not given) | 0.218%

SMILES | activation
NC(=O)c1cc[n+](CC2=C(C(=O)O)N3C(=O)[C@@H](NC(=O)[C@@H](c4ccccc4)S(=O)(=O)[O-])[C@H]3SC2)cc1 | 10.9%
CN1CCC2(CCN3CCc4c(oc5ccccc45)C3C2)N(C)C1=O (stereo not given) | -23.6%
CC[C@H](NC(=O)c1c(C)c(-c2ccccc2)nc2ccccc12)c1ccccc1 | 5.02%
CC(=O)O[C@H]1Cc2ccccc2N(C(N)=O)c2ccccc21 | -24.3%
c1ccc(CN2CCC3(CCCc4ccccc43)CC2)cc1 | 28%
N#C/C(=C\c1ccc(O)c(O)c1)C(=O)NCCCNC(=O)/C(C#N)=C/c1ccc(O)c(O)c1 | 2.09%
COC(=O)C(N)Cc1ccc(Cl)cc1 (stereo not given) | -19.2%
CCOC(=O)C12CC1/C(=N/O)c1ccccc1O2 (stereo not given) | 17.8%
CC1C(=O)N(C)C(=O)c2nc[nH]c21 (stereo not given) | -5.89%
O=C(O)c1ccccc1Nc1ccccc1 | 16.1%
CCCCCCCCCC(=O)NC(CN1CCOCC1)[C@H](O)c1ccccc1 (stereo not given in full) | -9.11%
OCC1NCC(O)C(O)C1O (stereo not given) | -2.22%
N[C@H]1CONC1=O | -3.31%
NC/C=C\C(=O)O | -13.8%
NC1(C(=O)O)CCc2cc(C(=O)O)ccc21 (stereo not given) | -49.9%
NCC(O)(CS(=O)(=O)O)c1ccc(Cl)cc1 (stereo not given) | -6.19%
N[C@@H](Cc1c[nH]c2ccccc12)C(=O)O | -24.3%
NC(N)=NC(N)=Nc1cccc(Cl)c1 | -35%
O=[N+]([O-])c1cccc2cn[nH]c12 | -8.98%
COc1cc(N)c(Cl)cc1C(=O)OCCN1CCCCC1 | -22.4%
